Whole data set: some 59,000 sequences, median the read-out near -0.00055, cut for the lowest 2% near -2. This excerpt belongs to a sample that is enriched for the lowest values.

This assay is described as follows: Identification of proteins required for the processing of the EWS-FLI1 nascent transcript.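 Note: robust z of luciferase light less the median z of siRNAs with the same seed.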 Particulars: TC32 Ewing sarcoma NR0B1-luc vs CMV-luc (EWS-FLI1 target promoter against control promoter), 48 h; screened at 20 nM (by protocol). As to the method: Ewing sarcoma (ES) cells depend on the EWS-FLI1 fusion transcription factor for cell survival. Using an assay of EWS-FLI1 activity and genome-wide siRNA screening we have identified proteins required for the processing of the EWS-FLI1 nascent transcript. Parallel genome-wide siRNA-mediated RNAi screens were conducted in Ewing sarcoma TC32 cell lines expressing a luciferase (luc) reporter protein driven by either the promoter of the EWS-FLI1 target gene NR0B1 (TC32-NR0B1-luc) or the CMV promoter (TC32-CMV-luc). Luciferase activity was assessed 48 hours post siRNA-transfection.
Twenty microl of serum-free media containing Lipofectamine RNAiMax (0.05 microl) was added to wells containing siRNA (0.8 pmol). Lipid and siRNA were allowed to complex for 45 min at ambient temperature before addition of 600 cells in RPMI-1640, 20% FBS to yield final transfection mixtures containing 20 nM siRNA in RPMI-1640, 10% FBS. Luciferase expression was measured using OneGlo (Promega, Madison, WI). The genome-wide screening campaign was conducted using Ambion's human genome library version 4.1 (Ambion, Austin TX). This library targets approximately 21000 human genes, three siRNAs per gene. Each siRNA is arrayed in an individual well of a 384-well plate. Parallel transfections were conducted in TC32-NR0B1-luc and TC32-CMV-luc cell lines and luciferase expression (OneGlo, Promega) was assayed 48 h later on a PerkinElmer Envision 2104 Multilabel plate reader (PerkinElmer, Waltham, MA). Qiagen's AllStars Negative control was incorporated on all screening plates for normalization (16 wells per plate). Qiagen, Germantown, MDsiGL4 was incorporated as a positive transfection control (16 wells per plate) on all plates. […] The raw luciferase data for the NR0B1- and CMV-luc screens were normalized and z-score-MAD transformed using standard methods (Chung et al., 2008). The miRNA-like seed sequence of every siRNA was determined and the median z-score for all siRNA sequences with the same seed sequence was calculated. This z-score was subtracted from the z-score associated with each siRNA with that seed sequence to generate a seed-adjusted z-score value (Z) that was used when the results for the three siRNAs corresponding to each gene were compared (Marine et al., 2012)
In turn, UUGGUAUUGAUCGUUUAUG against DCUN1D1 registered a seed-corrected z-score of 1.03.
Then UACCUGAAAACCUAGUUUC against TBPL1, with -0.106; and UCUUUAUCUAGAGGCAUUC against LOC728040, with -2.35.
Then UCCUGGAGCACAUCAGUGC against ASPRV1, with 0.0418; and UUUACGAUAAUCAACCUUC against BCO1, with 0.641; and AAAUGUACUCGAUCCCAUG against CPA5, with -2.65.
UACGUACUCAUUCUUCAGG against CMC2 had a seed-corrected z-score of -0.986.
The value for UUAGUAUUUGGUAUUCAGA against FCGR1A was -0.211; that for UUGUUGGACAAGUCGAUGG against LRRC57 was 0.339.
Then UCUGUUUGAUGUUAGGUUG against PACS1, with -0.0479; and UUCCCUCUUUGGGUCUUCC against SNX11, with 0.0123; and AAAGCAAAUAGUAUGGUUC against ATG5, with 0.522.
Then AAACGUUUGGAGCCUCUUG against NOXO1, with -2.35.
As to UUCGAUUCCAAGCCUUACG against CCDC113, the seed-corrected z-score is 0.591.
Then UGUAGUACGCUCUUGUUCU against GOLGA8EP, with -0.41.
Then UUCCUUAACCCAUCUACAG against C2orf49, with 0.273.
The value for UAGGUCUUAGGAGUCAUCU against RPL9P25 was -2.06; that for UAAUAUAUUGUCCAUUUAC against OSTC was 0.401; that for UCUGGUUAUCAGAAAACCC against PCNP was 0.114.
For the sequence AUUGGUAGAACAAAGUUCC against PRELID3A, the seed-corrected z-score is 0.478.
The sequence AUAGAUACCUAGGUCAACC against NEU3 gave a seed-corrected z-score of 0.24.
As for AUAGGCUUUAUCAAGAUCG against MPP5, the seed-corrected z-score was 0.288.
Then UUAGUGAUAUUCUUGACAG against PSMD5, with 0.816.
Then UACCUCAUAGGAUAACACC against MPP4, with 0.19; and UUUUGAUUAACUCGAGGAG against TSSK1B, with 0.323.
As for UUUCCCAUCCUUAAAGAGC against PTGS1, the seed-corrected z-score was -0.201.
The value for AUAGUGUAAAGAACAUCCG against HNRNPL was 2.46; that for AAAACGAUCAAAAUCUGUC against RPL14 was -2.5; that for UCCAUUCCUAUACUAGUCC against ABCG2 was -0.43.
The value for UAAUAGUCAGGUUCCCUGU against OR6C2 was -0.02; that for UUGCCGUAUAGGUAGUUUG against NPTX2 was -0.552.
Then UUAUGUUUUCCUACUCCAC against TCEAL1, with -2.4.
UAUUCGUCAGCUCAAACUC against IQCH displayed a seed-corrected z-score of -1.02.
Then UCCUCCUUGUCCAUGAUGC against CDC42EP4, with 0.732; and UUCAUCAAAUUGGACAUCU against ATP6V1E1, with -0.95; and UAGGGUGAGAAUAGACAGG against PEX11B, with 0.764.
Then UUAGUUGCACCCAAAUCCA against CCDC17, with -2.22.

For the origin of these results see PubChem BioAssay AID1159506 (National Center for Advancing Translational Sciences (NCATS), 2015).
